About 1,700 (0.57%) of roughly 300,000 compounds were called active. About 2% were inconclusive and are not listed. The sample as a whole holds a higher share of actives than the screen did. Values without a mark were called inactive.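 The calls were made as follows: active = growth inhibition above about 58% in most replicates (limit read from the data, passing the limit was not always enough); inconclusive = exactly half the replicates above a set limit; inactive = most replicates below a set limit.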

This assay can be described thus: C. albicans growth inhibition with fluconazole, primary screen, CaCi-2 strain, Alamar Blue fluorescence (AID 1979).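 Also: all wells also contain fluconazole at 8 µg/ml as a sub-toxic cotreatment; 0% = median of DMSO wells and 100% = median of geldanamycin control wells.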 The following applies: C. albicans CaCi-2 (fluconazole-resistant clinical isolate) + fluconazole, 48 h, stronger effect = higher value, concentration not given here.
Turning to `Cc1cc(C(=O)OC(C)C(=O)NC2CCCCC2C)c(C)o1` (centres undefined), the growth inhibition is -4.31%.

For `CC(=O)c1sc(N)nc1C`, the growth inhibition is -4.24%. On to `Cc1c(C(=O)Nc2ccccn2)oc2ccc(Br)cc12`, for which the growth inhibition was 27.1%.

For `COc1ccc(C(=O)OCC(=O)Nc2ccc3[nH]c(=O)[nH]c3c2)c(OC)c1OC`, the growth inhibition is -6.2%. The figure for `CCCCC(=O)NNC(=S)NC(=O)C(c1ccccc1)c1ccccc1` is 107% (active); for `Cn1c(N2CCOCC2)c(C=O)c2ccccc21` it is -1.88%; for `Cc1nnsc1C(=O)N/N=C/c1ccccc1Cl` it is -6.46%. `COc1cccc(/C=N/NC(=O)c2[nH]nc3c2CCc2ccccc2-3)c1O`: the growth inhibition is 89.9% (active).

Consider `NC1=NC(c2ccc([N+](=O)[O-])cc2)N(c2ccc(F)cc2)C(N)=N1` (centres undefined), for which the growth inhibition is -2.27%. With `O=C(N/N=C/c1ccc2c(c1)OCO2)c1ccc(Cn2cc([N+](=O)[O-])cn2)o1`, the growth inhibition was -1.68%. The figure for `CC(C)C(=O)Nc1cccc(NC(=S)NC(=O)C(c2ccccc2)c2ccccc2)c1` is 50.4%. The figure for `Cc1ccc(N/N=C2\COC(C)(C)CC2=O)cc1` is 101% (active); for `CCn1c(=O)c([N+](=O)[O-])c(NCc2ccc3c(c2)OCO3)c2ccccc21` it is 18.7%. `O=S(=O)(NCCS(=O)(=O)N1CCN(c2ccccc2)CC1)c1ccc(F)cc1`: the growth inhibition is 0.355%. In the case of `C=CCn1c(COc2ccc(F)cc2)nnc1SCC(=O)Nc1cccc(S(N)(=O)=O)c1` it was 94.6% (active); in that of `Cc1nnc(N/N=C/c2cccs2)[nH]c1=O`, -0.996%; in that of `Cc1ccc(-n2c(SCC(=O)N3c4ccccc4Sc4ccccc43)nnc2-c2ccncc2)cc1`, -22.2%.

For the compound `O=C(N/N=C/c1sc(N2CCCCC2)nc1-c1cccs1)c1cccnc1`, the growth inhibition was 94.5% (active). Consider `Nc1nonc1-n1nnc(C(=O)N/N=C/c2cc(Br)ccc2O)c1CSC1=NCCS1`, for which the growth inhibition is 90.5% (active). In the case of `Cc1c(C(=O)NC(C)C2CC3CCC2C3)cccc1[N+](=O)[O-]` (centres undefined) it was -2.33%; in that of `O=C(NN1C(=O)C2C(C1=O)C1C=CC2C12CC2)c1ccccc1Cl` (centres undefined), 3.48%.

As to `COC(=O)Cc1[nH]n(-c2nc3ccccc3s2)c(=O)c1C(C)=Nc1ccc(OC)cc1`, the growth inhibition was 5.2%.

On to `Cc1nc2ccccc2c(=O)n1Cc1ccc([N+](=O)[O-])cc1`, for which the growth inhibition is -0.41%. The figure for `CC1COc2ccccc2N1S(=O)(=O)c1ccccc1` (centres undefined) is 99.8% (active); for `COc1cc2cc(C(=O)N/N=C/c3cccc(OC)c3OC)[nH]c2cc1OC` it is 0.698%.

Consider `COc1ccc2cc(S(=O)(=O)Nc3ccccn3)ccc2c1`, for which the growth inhibition is -0.283%. The figure for `Cc1c(CCOC(=O)c2cc([N+](=O)[O-])ccc2Cl)sc[n+]1CCCCS(=O)(=O)[O-]` is -13.2%; for `Oc1c(C(c2ccccn2)N2CCOCC2)ccc2cccnc12` (centres undefined) it is 85.8% (active); for `Cc1ccc(N=C2SCCCN2C(=O)c2cccc(N3C(=O)CCC3=O)c2)cc1Cl` it is -7.25%. In the case of `O=C1c2ccccc2NC(c2ccc(-c3cccc(Cl)c3)o2)N1O` (centres undefined) it was 96.8% (active); in that of `Cc1ccc(CC(=O)N(C)CC(=O)N(CC(C)C)c2c(N)n(CC(C)C)c(=O)[nH]c2=O)cc1C`, 1.58%. In the case of `COc1cc(OC)cc(-c2nnc(SCC(=O)Nc3ccc(C(=O)O)cc3)s2)c1` it was -1.63%; in that of `Cc1c(CCO)sc[n+]1CC(=O)OC12CC3CC(CC(C3)C1)C2`, -19.8%.

Turning to `O=C(c1ccc(Cl)s1)N(Cc1nnc(-c2ccccc2Cl)o1)C1CC1`, the growth inhibition is -12.7%. `Cc1nn(-c2ccccc2)c(C)c1NC(=O)COC(=O)c1cc(Cl)ccc1O`: the growth inhibition was -3.39%. The figure for `Cc1c(CCC(=O)O)c(=O)oc2c(C)c(OCc3ccccc3Cl)ccc12` is 16.4%; for `Cc1nc2c(c(C)nn2-c2ccccc2)c(C)c1C` it is 1.68%. In the case of `Oc1ccc(Br)cc1/C=N/Nc1ccccn1` it was 106% (active); in that of `CCOC(=O)c1c(NC(=O)CN2C(=O)NC3(CCC(C)CC3)C2=O)sc(C)c1CC` (centres undefined), -6.28%. In the case of `CN(C)c1nc(NN)nc(Nc2ccc(F)cc2)n1`, the growth inhibition is 3.13%. For `CC12CCC(C(=O)N(c3cccc(Cl)c3)C1=O)C2(C)C` (centres undefined), the growth inhibition was -3.94%. The figure for `O=C(Nc1ccccc1Cl)Nn1cnnc1` is 16.1%; for `O=C(N/N=C/c1ccc(O)cc1)/C(=C/c1ccc([N+](=O)[O-])cc1)NC(=O)c1ccccc1` it is 1.1%; for `O=C(OCCOCn1cc(Br)c(=O)[nH]c1=O)c1ccccc1` it is -9.14%. The figure for `Cc1ccc(-c2nnn(CC(=O)N(Cc3ccco3)C(C(=O)NC(C)(C)C)c3ccncc3)n2)o1` (centres undefined) is 115% (active). The figure for `COc1ccc(C(=O)NNC(=S)NC(=O)c2ccccc2[N+](=O)[O-])cc1` is 5.98%; for `CSCc1nnc(NC(=O)c2ccc(S(=O)(=O)N3CCCCC3C)cc2)o1` (centres undefined) it is 8.82%. As to `COCCNC(=O)C1CCN(S(=O)(=O)c2ccc3c(c2)OCCO3)CC1`, the growth inhibition was 0.395%. In the case of `Oc1ccc2ccccc2c1N=Nc1nccs1`, the growth inhibition is 0.433%.

`Cc1cc(Cl)ccc1NNC(=O)c1snnc1C`: the growth inhibition was 85.6% (active). In the case of `Nc1cc(N)nc(SCc2ccc(Cl)cc2)n1` it was 12.7%; in that of `Cc1noc(C)c1COc1ccccc1C(=O)N(C)CC(=O)Nc1cccc(F)c1`, 3.18%. In the case of `COc1cc(/C=C(\C#N)c2nc3ccccc3[nH]2)ccc1O` it was 76.5% (active); in that of `O=C(O)C(c1ccccc1)N1C(=O)/C(=C\c2ccc(-c3cccc(Cl)c3)o2)SC1=S` (centres undefined), 37.9%. Consider `Cc1cc(C(=O)NNC(=S)Nc2ccccc2C)cs1`, for which the growth inhibition is 1.21%. The figure for `CC(C)Oc1ccc(S(=O)(=O)N2CCOCC2)cc1NC(=O)C1CSC2(C)CCC(=O)N12` (centres undefined) is -0.702%; for `Cc1ccnc(NC(=O)CNC(=O)c2ccccc2)c1` it is -1.64%. The figure for `CCOc1ccc(CCNC(=O)COC(=O)c2c(OC)cccc2OC)cc1OCC` is 8.5%; for `C/[N+]([O-])=C\c1ccc([N+](=O)[O-])o1` it is 110% (active).

The values above are taken from PubChem BioAssay AID1979 (Broad Institute, 2009).
